Results as given in the supplement of paper PMC10849652.
The full data set covers some 7,900 targets. This sample favours those with a hit. About 0.6% of all pairs of compound and target were hits.

These targets were tested with Cc1nc(Nc2n[nH]c3c2CN(C(=O)N[C@H](CN(C)C)c2ccccc2)C3(C)C)c2sccc2n1 (assay: log2 fold change, soluble protein after heating vs DMSO (PISA); higher = thermal stabilisation; K562 cells, 10 uM, 30 min; active = over 0.2 and 3.5 SD of the protein, either way, in both replicates (recomputed)).
In short: (§1)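 K562 cells at 2×10^6 cells/mL were given 10 μM compound for 30 min. Aliquots then went through 3 min of heating across 48°C-58°C, were pooled, and were extracted in PBS with 0.5% NP-40 at 4°C, and the supernatant after 21,000xg for 90 min was quantified by TMTpro 16plex LC-MS/MS with channel sums equalised. Thermal stability relative to control samples, from duplicates, is given as log2 fold change.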

Chain of UniProt Q9H777 (Q9H777 whole entry, looked up): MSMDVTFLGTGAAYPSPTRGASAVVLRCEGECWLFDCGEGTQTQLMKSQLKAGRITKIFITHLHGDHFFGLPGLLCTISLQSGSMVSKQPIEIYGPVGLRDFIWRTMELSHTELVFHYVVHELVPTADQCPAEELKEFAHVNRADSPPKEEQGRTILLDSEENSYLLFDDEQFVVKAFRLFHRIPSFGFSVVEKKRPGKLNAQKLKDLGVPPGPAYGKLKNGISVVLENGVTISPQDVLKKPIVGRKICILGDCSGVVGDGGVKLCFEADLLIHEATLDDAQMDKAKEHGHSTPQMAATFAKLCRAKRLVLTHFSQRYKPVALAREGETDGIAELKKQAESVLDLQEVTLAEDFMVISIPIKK
Chain of UniProt Q9H410 (Q9H410 whole entry, looked up): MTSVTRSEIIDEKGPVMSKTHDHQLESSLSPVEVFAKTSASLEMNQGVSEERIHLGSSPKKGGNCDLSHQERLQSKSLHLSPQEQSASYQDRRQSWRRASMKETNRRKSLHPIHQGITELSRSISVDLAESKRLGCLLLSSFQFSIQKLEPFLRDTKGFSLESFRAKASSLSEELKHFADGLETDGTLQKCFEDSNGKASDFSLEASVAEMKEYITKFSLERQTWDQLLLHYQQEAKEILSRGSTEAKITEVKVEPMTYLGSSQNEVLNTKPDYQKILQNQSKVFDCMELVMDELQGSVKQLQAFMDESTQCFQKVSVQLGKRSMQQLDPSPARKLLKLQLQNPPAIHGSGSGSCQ
Chain of UniProt Q8WV16 (Q8WV16 whole entry, looked up): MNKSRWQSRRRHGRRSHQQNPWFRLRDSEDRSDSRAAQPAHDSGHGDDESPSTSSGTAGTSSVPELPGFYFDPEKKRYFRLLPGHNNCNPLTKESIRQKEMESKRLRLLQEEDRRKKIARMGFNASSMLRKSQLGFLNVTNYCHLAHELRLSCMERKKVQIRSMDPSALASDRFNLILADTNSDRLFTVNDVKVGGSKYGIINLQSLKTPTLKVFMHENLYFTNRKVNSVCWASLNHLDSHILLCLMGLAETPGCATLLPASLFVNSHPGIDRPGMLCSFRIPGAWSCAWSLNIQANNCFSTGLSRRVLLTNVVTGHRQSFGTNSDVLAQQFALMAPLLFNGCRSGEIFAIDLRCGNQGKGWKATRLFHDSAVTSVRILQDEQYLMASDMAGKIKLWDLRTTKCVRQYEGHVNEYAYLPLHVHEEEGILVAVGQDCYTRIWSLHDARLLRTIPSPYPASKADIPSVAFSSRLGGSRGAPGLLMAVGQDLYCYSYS
Chain of UniProt O43432 (O43432 whole entry, looked up): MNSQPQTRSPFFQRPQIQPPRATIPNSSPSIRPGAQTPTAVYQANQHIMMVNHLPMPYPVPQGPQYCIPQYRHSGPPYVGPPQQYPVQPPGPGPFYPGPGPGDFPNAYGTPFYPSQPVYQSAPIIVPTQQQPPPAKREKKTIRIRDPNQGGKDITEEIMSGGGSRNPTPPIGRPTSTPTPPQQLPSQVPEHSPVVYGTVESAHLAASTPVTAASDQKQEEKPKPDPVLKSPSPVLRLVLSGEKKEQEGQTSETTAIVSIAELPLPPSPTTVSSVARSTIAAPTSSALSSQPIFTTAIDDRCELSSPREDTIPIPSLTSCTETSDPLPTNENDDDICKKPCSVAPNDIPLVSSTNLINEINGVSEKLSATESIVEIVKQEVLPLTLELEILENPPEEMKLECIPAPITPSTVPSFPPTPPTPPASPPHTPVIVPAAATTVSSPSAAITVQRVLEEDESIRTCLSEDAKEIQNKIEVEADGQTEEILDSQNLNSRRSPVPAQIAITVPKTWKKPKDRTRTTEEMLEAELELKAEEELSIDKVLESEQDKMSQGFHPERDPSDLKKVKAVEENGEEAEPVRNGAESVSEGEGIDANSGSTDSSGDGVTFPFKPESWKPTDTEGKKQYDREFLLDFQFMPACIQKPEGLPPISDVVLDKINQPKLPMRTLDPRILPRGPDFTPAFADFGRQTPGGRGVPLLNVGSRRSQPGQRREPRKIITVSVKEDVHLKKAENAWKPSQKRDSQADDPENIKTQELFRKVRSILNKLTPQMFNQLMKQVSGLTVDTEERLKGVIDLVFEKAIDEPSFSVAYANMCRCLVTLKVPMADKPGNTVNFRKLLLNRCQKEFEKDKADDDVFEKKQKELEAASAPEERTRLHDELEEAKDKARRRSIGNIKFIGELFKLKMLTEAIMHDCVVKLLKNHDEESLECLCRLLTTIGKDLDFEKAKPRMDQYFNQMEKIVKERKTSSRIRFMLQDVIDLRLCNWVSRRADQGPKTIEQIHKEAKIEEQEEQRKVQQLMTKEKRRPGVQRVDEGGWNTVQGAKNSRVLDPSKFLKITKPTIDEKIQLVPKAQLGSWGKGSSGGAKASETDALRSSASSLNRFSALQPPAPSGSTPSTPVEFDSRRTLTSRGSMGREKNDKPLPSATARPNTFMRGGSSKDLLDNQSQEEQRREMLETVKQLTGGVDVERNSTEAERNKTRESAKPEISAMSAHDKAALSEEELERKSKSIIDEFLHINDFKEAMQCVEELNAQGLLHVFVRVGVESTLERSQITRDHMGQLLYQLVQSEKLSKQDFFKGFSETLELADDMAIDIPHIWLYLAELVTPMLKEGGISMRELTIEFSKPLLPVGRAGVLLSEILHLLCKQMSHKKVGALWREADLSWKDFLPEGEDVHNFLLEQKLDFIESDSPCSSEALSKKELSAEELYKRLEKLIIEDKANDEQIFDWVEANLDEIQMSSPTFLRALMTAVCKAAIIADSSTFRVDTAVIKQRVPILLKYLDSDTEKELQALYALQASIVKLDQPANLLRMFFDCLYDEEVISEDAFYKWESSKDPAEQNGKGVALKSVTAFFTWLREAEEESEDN
Chain of UniProt Q96FC9 (Q96FC9 whole entry, looked up): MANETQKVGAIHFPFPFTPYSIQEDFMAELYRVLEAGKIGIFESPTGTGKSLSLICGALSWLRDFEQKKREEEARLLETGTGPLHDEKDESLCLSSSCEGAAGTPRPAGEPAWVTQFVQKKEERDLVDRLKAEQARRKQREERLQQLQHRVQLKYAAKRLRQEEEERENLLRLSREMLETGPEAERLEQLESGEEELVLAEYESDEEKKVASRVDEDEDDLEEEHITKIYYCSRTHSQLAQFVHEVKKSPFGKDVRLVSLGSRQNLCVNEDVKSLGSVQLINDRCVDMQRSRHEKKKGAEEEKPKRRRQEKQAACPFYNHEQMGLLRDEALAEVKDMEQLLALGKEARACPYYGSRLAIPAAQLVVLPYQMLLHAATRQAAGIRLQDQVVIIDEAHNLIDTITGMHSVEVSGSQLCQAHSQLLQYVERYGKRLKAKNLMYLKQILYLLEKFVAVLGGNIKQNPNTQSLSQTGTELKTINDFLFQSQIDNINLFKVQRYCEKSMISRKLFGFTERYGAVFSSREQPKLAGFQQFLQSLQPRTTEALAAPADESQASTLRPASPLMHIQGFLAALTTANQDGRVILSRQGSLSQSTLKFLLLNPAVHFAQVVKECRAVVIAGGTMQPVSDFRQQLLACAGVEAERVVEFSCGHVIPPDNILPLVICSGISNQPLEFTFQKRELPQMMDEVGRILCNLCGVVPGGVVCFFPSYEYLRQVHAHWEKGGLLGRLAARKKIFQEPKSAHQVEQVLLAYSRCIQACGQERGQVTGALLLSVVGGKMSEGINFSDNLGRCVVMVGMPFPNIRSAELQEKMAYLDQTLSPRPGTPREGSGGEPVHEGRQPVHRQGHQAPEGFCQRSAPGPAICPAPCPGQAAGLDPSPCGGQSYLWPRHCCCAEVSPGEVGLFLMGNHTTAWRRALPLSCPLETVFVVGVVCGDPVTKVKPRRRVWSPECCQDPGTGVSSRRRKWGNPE
Chain of UniProt P32519 (P32519 whole entry, looked up): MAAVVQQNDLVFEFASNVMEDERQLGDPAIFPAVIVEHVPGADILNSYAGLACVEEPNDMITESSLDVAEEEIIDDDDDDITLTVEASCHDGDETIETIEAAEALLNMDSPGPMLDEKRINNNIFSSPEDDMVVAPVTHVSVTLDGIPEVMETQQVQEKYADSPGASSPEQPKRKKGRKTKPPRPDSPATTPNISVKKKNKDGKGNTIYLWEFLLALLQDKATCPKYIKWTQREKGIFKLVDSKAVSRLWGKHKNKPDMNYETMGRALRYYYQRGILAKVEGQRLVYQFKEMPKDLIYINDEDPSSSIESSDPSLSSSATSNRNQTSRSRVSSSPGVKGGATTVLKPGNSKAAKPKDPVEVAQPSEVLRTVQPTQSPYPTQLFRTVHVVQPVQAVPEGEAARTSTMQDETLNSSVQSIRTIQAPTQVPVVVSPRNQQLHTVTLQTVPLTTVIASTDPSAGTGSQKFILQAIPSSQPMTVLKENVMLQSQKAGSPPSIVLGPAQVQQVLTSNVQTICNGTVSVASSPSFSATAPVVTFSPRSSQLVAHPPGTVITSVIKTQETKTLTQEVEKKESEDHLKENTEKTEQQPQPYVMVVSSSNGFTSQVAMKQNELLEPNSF
Chain of UniProt Q9NQZ7 (Q9NQZ7 whole entry, looked up): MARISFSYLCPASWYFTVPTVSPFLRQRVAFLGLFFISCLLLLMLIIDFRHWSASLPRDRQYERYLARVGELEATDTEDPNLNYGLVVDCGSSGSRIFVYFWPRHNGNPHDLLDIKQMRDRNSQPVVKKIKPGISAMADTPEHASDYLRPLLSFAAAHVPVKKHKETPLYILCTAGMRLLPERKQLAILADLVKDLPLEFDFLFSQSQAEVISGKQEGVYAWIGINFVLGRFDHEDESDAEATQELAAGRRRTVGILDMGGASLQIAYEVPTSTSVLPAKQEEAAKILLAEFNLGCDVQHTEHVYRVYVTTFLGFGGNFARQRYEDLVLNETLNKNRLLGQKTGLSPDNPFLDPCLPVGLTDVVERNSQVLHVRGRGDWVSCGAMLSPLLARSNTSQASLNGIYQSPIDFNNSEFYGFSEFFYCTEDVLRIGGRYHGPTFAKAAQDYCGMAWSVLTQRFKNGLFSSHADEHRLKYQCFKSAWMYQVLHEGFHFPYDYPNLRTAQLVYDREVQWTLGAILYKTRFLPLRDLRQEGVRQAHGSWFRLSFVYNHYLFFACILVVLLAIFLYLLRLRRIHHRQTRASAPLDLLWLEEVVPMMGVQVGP

log2 fold change, inactive:
DDX11 (UniProt Q96FC9) 0.033
EID1 (UniProt Q9Y6B2) -0.084
ELMO1 (UniProt Q92556) 0.026
DHRS13 (UniProt Q6UX07) -0.153
EIF3J isoform 2 (UniProt O75822) -0.016
ELF1 (UniProt P32519) -0.028
DOLPP1 (UniProt Q86YN1) -0.062
ENTPD7 (UniProt Q9NQZ7) -0.17
DDX46, A0A0C4DG89 -0.322
DSN1 (UniProt Q9H410) -0.217
DCAF4 (UniProt Q8WV16) -0.007
FAM135A (UniProt Q9P2D6) -0.138
DDX27 (UniProt Q96GQ7) -0.051
EEF1A1 (UniProt P68104) -0.113
ELAC1 (UniProt Q9H777) -0.111
EIF4G3 isoform 3 (UniProt O43432) -0.12

What follows are targets tested with Cc1nc(Nc2ncc(C(=O)Nc3c(C)cccc3Cl)s2)cc(N2CCN(CCO)CC2)n1 [dasatinib] in the same assay as above.
In short: as §1

log2 fold change, inactive:
DDX11 (UniProt Q96FC9) 0.061
DCP2 (UniProt Q8IU60) 0.02
F2RL3 (UniProt Q96RI0) -0.03
ENTR1 (UniProt Q96C92) 0.003
FAM117B (UniProt Q6P1L5) 0.207
ELMO1 (UniProt Q92556) 0.03
DHRS13 (UniProt Q6UX07) 0.005
CWF19L2 (UniProt Q2TBE0) 0.118
EIF3J isoform 2 (UniProt O75822) 0.017
FAM193B (UniProt Q96PV7) -0.01
ELF1 (UniProt P32519) -0.134
ENTPD7 (UniProt Q9NQZ7) -0.235
DSN1 (UniProt Q9H410) -0.242
EZH2 isoform 2 (UniProt Q15910) -0.113
DNAL1 (UniProt Q4LDG9) 0.017
DCAF4 (UniProt Q8WV16) 0.11
EIF4G1 (UniProt Q04637) -0.191
CTSS (UniProt P25774) 0.052
DDX27 (UniProt Q96GQ7) 0.21
EEF1A1 (UniProt P68104) -0.116
ELAC1 (UniProt Q9H777) -0.073
ELOVL7 (UniProt A1L3X0) -0.088
EIF4G3 isoform 3 (UniProt O43432) -0.006
DLK1 (UniProt P80370) -0.012
